# Laboratory results as given in paper PMC8384837, “Expanding the binding specificity for RNA recognition by a PUF domain”.
# What was measured:
# Test in all cases: yeast three-hybrid, YBZ-1, SC-Leu-His + 0.5 mM 3-AT, 4 days
# Conditions in all cases: tags: N-Gal4 AD-HA kept; label: inside an RPR1-promoter hybrid RNA with tandem MS2 sites; ssRNA
# PUM1 PUF domain R8-KWG = PUM1 PUF domain R8-KWG (Homo sapiens, UniProt Q14671 828-1176, N1122K;Y1123W;Q1126G)
# How it was run: (§1)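 Pumilio-1 PUF domain libraries, randomized (NNK) at the three base-contacting residues of each repeat, were co-expressed with matching RNA elements from a centromeric plasmid in strain YBZ-1 (LexA–MS2 coat fusion, HIS3 reporter). Transformants were plated on SC-Leu (input) and SC-Leu-His + 0.5 mM 3-AT (selection) for four days, and repeat regions were PCR-amplified and Illumina-sequenced. The interaction score is the log2 change in variant frequency from input to selection, with pseudocount 1 where absent.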
# PUM1 PUF domain R8-CYN = PUM1 PUF domain R8-CYN (Homo sapiens, UniProt Q14671 828-1176, N1122C;Q1126N)
# PUM1 PUF domain R8-CYN, sequence (Q14671 828-1176 N1122C/Q1126N): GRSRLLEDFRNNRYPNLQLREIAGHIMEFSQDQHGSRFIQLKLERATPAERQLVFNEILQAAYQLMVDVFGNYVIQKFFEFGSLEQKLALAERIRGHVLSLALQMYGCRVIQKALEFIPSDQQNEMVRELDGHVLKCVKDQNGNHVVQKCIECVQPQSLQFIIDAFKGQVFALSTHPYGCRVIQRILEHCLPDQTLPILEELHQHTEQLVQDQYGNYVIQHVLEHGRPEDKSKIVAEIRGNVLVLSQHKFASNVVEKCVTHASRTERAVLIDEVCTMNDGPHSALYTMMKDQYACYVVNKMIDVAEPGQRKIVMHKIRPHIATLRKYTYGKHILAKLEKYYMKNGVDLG
# How it was run: as §1
# PUM1 PUF domain R5-DFR = PUM1 PUF domain R5-DFR (Homo sapiens, UniProt Q14671 828-1176, C1007D;R1008F;Q1011R)
# PUM1 PUF domain R5-DFR, sequence (Q14671 828-1176 C1007D/R1008F/Q1011R): as the sequence (Q14671 828-1176 N1122C/Q1126N) above, with C180D, R181F, Q184R, C295N, N299Q counted along it
# How it was run: as §1
# PUM1 PUF domain R5-TRK = PUM1 PUF domain R5-TRK (Homo sapiens, UniProt Q14671 828-1176, C1007T;Q1011K)
# How it was run: as §1
# PUM1 PUF domain R3-VFG = PUM1 PUF domain R3-VFG (Homo sapiens, UniProt Q14671 828-1176, C935V;R936F;Q939G)
# How it was run: as §1
# PUM1 PUF domain R5-QQG = PUM1 PUF domain R5-QQG (Homo sapiens, UniProt Q14671 828-1176, C1007Q;R1008Q;Q1011G)
# How it was run: as §1
# PUM1 PUF domain R5-PRF = PUM1 PUF domain R5-PRF (Homo sapiens, UniProt Q14671 828-1176, C1007P;Q1011F)
# How it was run: as §1
# PUM1 PUF domain R3-CHG = PUM1 PUF domain R3-CHG (Homo sapiens, UniProt Q14671 828-1176, R936H;Q939G)
# How it was run: as §1
# PUM1 PUF domain R1-TWR = PUM1 PUF domain R1-TWR (Homo sapiens, UniProt Q14671 828-1176, S863T;R864W;Q867R)
# How it was run: as §1
# PUM1 PUF domain R5-HKK = PUM1 PUF domain R5-HKK (Homo sapiens, UniProt Q14671 828-1176, C1007H;R1008K;Q1011K)
# PUM1 PUF domain R5-HKK, sequence (Q14671 828-1176 C1007H/R1008K/Q1011K): as the sequence (Q14671 828-1176 N1122C/Q1126N) above, with C180H, R181K, Q184K, C295N, N299Q counted along it
# How it was run: as §1
sequence,measurement,setting,value
GGCUAGAACUAGUGGAUCCCCCGGCGCCCGGCGGCUCGAGCCCGGGUAAGCGUAAAUAGUCUGCAUGCCGCCGGGCGCCAUGCCUGCAGGUCGACUCUAGAAAACAUG,binding signal,PUM1 PUF domain R8-KWG,6.36 log2 enrichment (interaction score)
same,binding signal,PUM1 PUF domain R8-CYN,2.28 log2 enrichment (interaction score)
GGCUAGAACUAGUGGAUCCCCCGGCGCCCGGCGGCUCGAGCCCGGGUAAGUGUCAAUAGUCUGCAUGCCGCCGGGCGCCAUGCCUGCAGGUCGACUCUAGAAAACAUG,binding signal,PUM1 PUF domain R5-DFR,5.27 log2 enrichment (interaction score)
GGCUAGAACUAGUGGAUCCCCCGGCGCCCGGCGGCUCGAGCCCGGGUAAGUGUAAAUAGUCUGCAUGCCGCCGGGCGCCAUGCCUGCAGGUCGACUCUAGAAAACAUG,binding signal,PUM1 PUF domain R8-KWG,5.91 log2 enrichment (interaction score)
same,binding signal,PUM1 PUF domain R5-TRK,4.09 log2 enrichment (interaction score)
same,binding signal,PUM1 PUF domain R3-VFG,3.82 log2 enrichment (interaction score)
same,binding signal,PUM1 PUF domain R5-QQG,0.25 log2 enrichment (interaction score)
same,binding signal,PUM1 PUF domain R5-PRF,3.86 log2 enrichment (interaction score)
same,binding signal,PUM1 PUF domain R3-CHG,2.43 log2 enrichment (interaction score)
GGCUAGAACUAGUGGAUCCCCCGGCGCCCGGCGGCUCGAGCCCGGGUAAGUGUAAAUUGUCUGCAUGCCGCCGGGCGCCAUGCCUGCAGGUCGACUCUAGAAAACAUG,binding signal,PUM1 PUF domain R1-TWR,0.55 log2 enrichment (interaction score)
GGCUAGAACUAGUGGAUCCCCCGGCGCCCGGCGGCUCGAGCCCGGGUAAGUGUAAAUCGUCUGCAUGCCGCCGGGCGCCAUGCCUGCAGGUCGACUCUAGAAAACAUG,binding signal,PUM1 PUF domain R1-TWR,5.66 log2 enrichment (interaction score)
GGCUAGAACUAGUGGAUCCCCCGGCGCCCGGCGGCUCGAGCCCGGGUAAGUGUAAUUAGUCUGCAUGCCGCCGGGCGCCAUGCCUGCAGGUCGACUCUAGAAAACAUG,binding signal,PUM1 PUF domain R3-VFG,4.61 log2 enrichment (interaction score)
GGCUAGAACUAGUGGAUCCCCCGGCGCCCGGCGGCUCGAGCCCGGGUAAGUGUUAAUAGUCUGCAUGCCGCCGGGCGCCAUGCCUGCAGGUCGACUCUAGAAAACAUG,binding signal,PUM1 PUF domain R5-HKK,2.41 log2 enrichment (interaction score)
same,binding signal,PUM1 PUF domain R5-TRK,4.73 log2 enrichment (interaction score)
same,binding signal,PUM1 PUF domain R5-QQG,2.7 log2 enrichment (interaction score)
GGCUAGAACUAGUGGAUCCCCCGGCGCCCGGCGGCUCGAGCCCGGGUAAGUGUAAGUAGUCUGCAUGCCGCCGGGCGCCAUGCCUGCAGGUCGACUCUAGAAAACAUG,binding signal,PUM1 PUF domain R3-VFG,1.68 log2 enrichment (interaction score)
same,binding signal,PUM1 PUF domain R3-CHG,0.98 log2 enrichment (interaction score)
